# Measured values: the supplement of paper PMC7411054
# What was measured:
# Conditions in all cases: treatment time: 24 h
# A549-ACTB-RAB5A [1] = assay: lowest phenotypically active concentration; higher = less potent
# Procedure, shortened: (§1)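 Phenotypic activity depended on meeting both a deviation and a reproducibility criterion. The fifteen gene-edited A549, HepG2 and WPMY1 reporter lines were treated at 0.3, 1, 3 or 9 µM for 24 h, four wells each, then imaged live with features normalised to solvent control wells. Deviation required ≥3 of 4 wells past the 95th percentile of control Euclidean distances, and reproducibility a median replicate Pearson correlation above the 95th percentile of non-replicates.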
# A549-CANX-COX4 [2] = assay: as above
# Procedure, shortened: as §1
# A549-GM130-SQSTM1 [3] = assay: as above
# Procedure, shortened: as §1
# A549-TP53BP1-CLTA [4] = assay: as above
# Procedure, shortened: as §1
# HepG2-ACTB-RAB5A [5] = assay: as above
# Procedure, shortened: as §1
# A549-ACTB-RAB5A [6] = assay: phenotypically active (imaging signature differs from DMSO and reproducible) at any of 0.3-9 uM (binary (1 = active, 0 = inactive)); higher = active
# Procedure, shortened: as §1
# A549-CANX-COX4 [7] = assay: as above
# Procedure, shortened: as §1
# A549-GM130-SQSTM1 [8] = assay: as above
# Procedure, shortened: as §1
# A549-TP53BP1-CLTA [9] = assay: as above
# Procedure, shortened: as §1
# A549-TUBA1B-RELA = assay: as above
# Procedure, shortened: as §1
# HepG2-ACTB-RAB5A [10] = assay: as above
# Procedure, shortened: as §1
# HepG2-CANX-COX4 = assay: as above
# Procedure, shortened: as §1
# HepG2-GM130-SQSTM1 = assay: as above
# Procedure, shortened: as §1
# HepG2-TP53BP1-CLTA = assay: as above
# Procedure, shortened: as §1
# HepG2-TUBA1B-RELA = assay: as above
# Procedure, shortened: as §1
# WPMY1-ACTB-RAB5A = assay: as above
# Procedure, shortened: as §1
# WPMY1-CANX-COX4 = assay: as above
# Procedure, shortened: as §1
# WPMY1-GM130-SQSTM1 = assay: as above
# Procedure, shortened: as §1
# WPMY1-TP53BP1-CLTA = assay: as above
# Procedure, shortened: as §1
# WPMY1-TUBA1B-RELA = assay: as above
# Procedure, shortened: as §1
Compound,lowest phenotypically active concentration (A549-ACTB-RAB5A [1]) [µM],lowest phenotypically active concentration (A549-CANX-COX4 [2]) [µM],lowest phenotypically active concentration (A549-GM130-SQSTM1 [3]) [µM],lowest phenotypically active concentration (A549-TP53BP1-CLTA [4]) [µM],lowest phenotypically active concentration (HepG2-ACTB-RAB5A [5]) [µM],phenotypically active (A549-ACTB-RAB5A [6]),phenotypically active (A549-CANX-COX4 [7]),phenotypically active (A549-GM130-SQSTM1 [8]),phenotypically active (A549-TP53BP1-CLTA [9]),phenotypically active (A549-TUBA1B-RELA),phenotypically active (HepG2-ACTB-RAB5A [10]),phenotypically active (HepG2-CANX-COX4),phenotypically active (HepG2-GM130-SQSTM1),phenotypically active (HepG2-TP53BP1-CLTA),phenotypically active (HepG2-TUBA1B-RELA),phenotypically active (WPMY1-ACTB-RAB5A),phenotypically active (WPMY1-CANX-COX4),phenotypically active (WPMY1-GM130-SQSTM1),phenotypically active (WPMY1-TP53BP1-CLTA),phenotypically active (WPMY1-TUBA1B-RELA)
CN1C[C@H](C(=O)N[C@]2(C)O[C@@]3(O)[C@@H]4CCCN4C(=O)[C@H](Cc4ccccc4)N3C2=O)C=C2c3cccc4[nH]cc(c34)C[C@H]21 [ergotamine],9,3,3,3,9,1 (active),1 (active),1 (active),1 (active),1 (active),1 (active),1 (active),1 (active),1 (active),1 (active),1 (active),1 (active),1 (active),1 (active),1 (active)
CC(C)(C)c1cc(C=C(C#N)C#N)cc(Br)c1O,–,–,9,–,–,0 (inactive),0 (inactive),1 (active),0 (inactive),0 (inactive),0 (inactive),0 (inactive),0 (inactive),0 (inactive),0 (inactive),0 (inactive),0 (inactive),0 (inactive),0 (inactive),0 (inactive)
Cc1sc2c(c1C)C(c1ccc(Cl)cc1)=N[C@@H](CC(N)=O)c1nnc(C)n1-2,≤ 0.3,≤ 0.3,≤ 0.3,≤ 0.3,≤ 0.3,1 (active),1 (active),1 (active),1 (active),1 (active),1 (active),1 (active),1 (active),1 (active),1 (active),1 (active),1 (active),1 (active),1 (active),1 (active)
